Screens deposited in PubChem by National Center for Advancing Translational Sciences (NCATS).
Tau fluor cs: Counterscreen qHTS for Inhibitors of Tau Fibril Formation, Fluorescence Polarization | tau K18 P301L Alexa594 fluorescence, heparin fibrillization | Potency, µM (highest dose often 57.7 µM), for the others: at the top dose activity change, negative = decrease | actives 0.93% (n = 280,000) | AID 1463, 2008; further: on the % scale 0 is the no-effect control and ±100 the full control effect; nearly all actives have a fitted effect of over 55% in size
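Human K18 P301L tau (15 uM unlabeled plus 0.24 uM Alexa 594-labeled, final) in 100 mM sodium acetate pH 7 was mixed with compound and 20 uM heparin and incubated 6 hr at 37 C.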
HttQ103 aggreg: qHTS Multiplex Assay to Identify Dual Action Probes in a Cell Model of Huntington: Aggregate Formation (GFP); PC12 HttQ103-GFP aggregates, Acumen cytometry, 40 h; Potency, µM (titrated, usually from 46.1 µM), for inactives: at the highest dose activity change, negative = inhibition, most hits filed as inhibitors; actives 1.1% (n = 220,000); further: on the % scale 0 is the no-effect control and ±100 the full control effect; nearly all actives have a fitted effect of over 60% in size
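Aggregates are detected as GFP objects 1–25 µm with signal 6 STDEV over background in lysates of induced PC12 cells. These carry Huntingtin exon 1 with 103 glutamines fused to GFP under an ecdysone promoter; compounds titrated.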
Tau ThT inhib: qHTS for Inhibitors of Tau Fibril Formation, Thioflavin T Binding; Microtubule-associated protein tau (Homo sapiens), P10636; recombinant tau K18 P301L, heparin-induced fibrillization, ThT fluorescence; Potency, µM (titrated, usually from 57.4 µM), inactives show top-dose activity, negative = inhibition, hits mostly inhibitors; actives 2.1% (n = 270,000); AID 1460, 2008; further: on the % scale 0 is the no-effect control and ±100 the full control effect; nearly all actives have a fitted effect of over 55% in size
Target sequence (P10636 561-689 P618L limits assumed): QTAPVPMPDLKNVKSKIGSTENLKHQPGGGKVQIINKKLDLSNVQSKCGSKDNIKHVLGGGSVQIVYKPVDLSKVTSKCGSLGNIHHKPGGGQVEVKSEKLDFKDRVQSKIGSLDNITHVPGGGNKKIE
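Fibril formation assay: tau K18 P301L at 15 uM with trace Alexa 594 label, heparin inducer 20 uM, pH 7 sodium acetate buffer, 37 C for 6 hr; endpoint ThT signal.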
HTT cytoprotect: qHTS Multiplex Assay to Identify Dual Action Probes in a Cell Model of Huntington: Cytoprotection (ATP); PC12 HTT-Q103 induced, cytoprotection, ATP luminescence, 40 h; Potency, µM (doses to about 56.4 µM), without a hit: cytoprotection (ATP increase), hits mostly activators; actives 0.14% (n = 230,000); further: % of control where 0% means no effect; nearly all actives have a fitted effect of over 45% in size
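Huntington model: PC12 line, ecdysone-inducible HTTQ103 exon1–GFP, tebufenozide 100 nM. Test articles in a dose series. Endpoint luminescence from cellular ATP.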
Tau FP inhib: qHTS for Inhibitors of Tau Fibril Formation, Fluorescence Polarization; Microtubule-associated protein tau (Homo sapiens), P10636; K18 P301L tau heparin fibrillization, Alexa594 FP, 6 h; Potency, µM (top dose mostly 57.7 µM), inactives show at the highest dose activity, negative = inhibition, usual class: inhibitors; actives 0.39% (n = 280,000); AID 1468, 2008; further: on the % scale 0 is the no-effect control and ±100 the full control effect; nearly all actives have a fitted effect of over 55% in size
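K18 P301L tau (15 uM unlabeled/0.24 uM Alexa 594-labeled, final) + compound + heparin 20 uM final; 100 mM NaOAc pH 7; 6 hr 37 C; ThT 30 uM final added, 1 hr RT; FP ex 555/em 632 nm.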
Active calls of the source: *; [ ] = dose if it differs, or a comment. A selection: hits, their analogues and other compounds. The true share with any hit is near 3.7%. The call rests on the fitted dose curve; in most records, active means well fitted curve in the direction sought with a large enough effect; inconclusive means small, poorly fitted or top-dose-only effect, or another doubt; inactive means no such curve, though single readings can be large; an effect the other way counts as inactive or inconclusive. Potency means the concentration at half of the fitted maximal effect.

For CCN(CC)S(=O)(=O)c1ccc(C(=O)NCCSc2c(-c3ccc(C)cc3)[nH]c3ccccc23)cc1 the results were Tau fluor cs 3.2µM*[quencher], Tau ThT inhib -4% and Tau FP inhib -1%.
For CCCCOc1ccc(N=Cc2cccs2)cc1 the results were Tau fluor cs -18%, HttQ103 aggreg 4%, Tau ThT inhib -15% and Tau FP inhib -3%.
Screening COc1ccccc1N=Cc1nc(-c2ccccc2)oc1OC(C)=O returned Tau fluor cs inconclusive, HttQ103 aggreg -27%, Tau ThT inhib 25µM*, HTT cytoprotect 7%[1.9 µM] and Tau FP inhib inconclusive.
`Cc1nc2c(-c3ccc(Cl)cc3)c(C)[nH]n2c(=O)c1Cc1ccccc1` gave Tau fluor cs -4%, HttQ103 aggreg 10µM*, Tau ThT inhib -9%, HTT cytoprotect -123% and Tau FP inhib 8%.
Screening Oc1c(Br)cc(Br)cc1C=NCc1ccc(F)cc1 returned Tau fluor cs -7%, HttQ103 aggreg 7%, Tau ThT inhib 20µM*, HTT cytoprotect 5% and Tau FP inhib inconclusive.
`COC(=O)c1ccc(-c2nc3cc(Cl)c(N)cc3s2)cc1` gave Tau fluor cs -27%, HttQ103 aggreg 5%, Tau ThT inhib inconclusive, HTT cytoprotect -30%[10 µM] and Tau FP inhib -4%.
For COc1ccc(-c2nc(C)c(CCNC(=O)C(=O)Nc3ccccc3F)s2)cc1 the results were Tau fluor cs -6%, Tau ThT inhib inconclusive and Tau FP inhib -9%.
Cc1ccc(NNC(=S)Nc2ccc(C(C)C)cc2)c(C)c1 was read as Tau fluor cs inconclusive, HttQ103 aggreg 11%, Tau ThT inhib 14µM*, HTT cytoprotect 32%[10 µM] and Tau FP inhib -8%.
Screening COc1cccc(C(=O)Nc2ccc(-c3nc4ccccc4s3)cc2Cl)c1 returned Tau fluor cs -26%, Tau ThT inhib inconclusive and Tau FP inhib inconclusive.
Screening O=C(CN1c2ccccc2Sc2ccccc21)NNC(=O)Nc1ccc(Cl)cc1 returned Tau fluor cs 5.6µM*[quencher], HttQ103 aggreg 7%[9.22 µM], HTT cytoprotect 29%[10 µM] and Tau FP inhib 11%.
Screening FC(F)(F)c1ccccc1Cl returned HTT cytoprotect -52%.
O=C1CCCC(=O)C1CS(=O)(=O)c1ccccc1 was read as Tau fluor cs -29%, HttQ103 aggreg -10%, Tau ThT inhib 18µM*, HTT cytoprotect -32% and Tau FP inhib 28µM*.
COc1ccc(-c2cc(C)no2)cc1S(=O)(=O)N1CCOc2ccccc21 was read as Tau fluor cs inconclusive, Tau ThT inhib -1% and Tau FP inhib -14%.
`O=C(OCc1cc(=O)n2nc(C3CC3)sc2n1)c1ccc(NC(=O)c2ccccc2Cl)cc1` gave Tau fluor cs -12%, Tau ThT inhib -11% and Tau FP inhib 14%.
CCCC(c1cc(C(C)(C)C)c(O)cc1C)c1cc(C(C)(C)C)c(O)cc1C was read as HTT cytoprotect 13%[10 µM].
CCS(=O)(=O)c1nnnn1-c1ccccc1S(C)(=O)=O was read as Tau fluor cs 1%, Tau ThT inhib -10%, HTT cytoprotect 13µM* and Tau FP inhib 2%.
For Cc1cc2cc(C(c3nnnn3Cc3ccccc3)N3CCc4ccccc43)c(=O)[nH]c2cc1C (stereo unspecified) the results were Tau fluor cs -30%, HttQ103 aggreg -5%, Tau ThT inhib 16µM*, HTT cytoprotect -29% and Tau FP inhib inconclusive.
Cc1ccc(NC(=O)CSc2ncc3c(n2)-c2ccccc2N(C)S3(=O)=O)c(Cl)c1 was read as Tau fluor cs inconclusive, Tau ThT inhib -15% and Tau FP inhib -14%.
`COc1ccc2c3c(cccc13)N(C)N=C2C` gave Tau fluor cs inconclusive, HttQ103 aggreg -17%, Tau ThT inhib 7.1µM*, HTT cytoprotect -50% and Tau FP inhib inconclusive.
For N[C@@H](Cc1cc(I)c(Oc2ccc(O)cc2)c(I)c1)C(=O)O the results were Tau fluor cs -20%, Tau ThT inhib -15%, HTT cytoprotect -30% and Tau FP inhib -3%.
O=C(NCCOCCn1c(=O)oc2ccccc21)Nc1ccc(Cl)cc1 was read as Tau fluor cs -24%, Tau ThT inhib 1% and Tau FP inhib -10%.
For NC(=S)c1ccc[n+]([C@@H]2O[C@@H](COP(=O)([O-])OP(=O)(O)OC[C@H]3O[C@@H](n4cnc5c(N)ncnc54)[C@H](OP(=O)(O)O)[C@H]3O)C(O)C2O)c1 (stereo partly specified) the results were Tau fluor cs 1%, Tau ThT inhib 8% and Tau FP inhib 1%.
For c1ccc(C2=Nn3c(nnc3-c3ccncc3)SC2)cc1 the results were Tau fluor cs -2%, HttQ103 aggreg 10µM*, Tau ThT inhib -4%, HTT cytoprotect 25µM* and Tau FP inhib -12%.
CN(C)Cc1ccc(-c2cc3onc(-c4ccccc4)c3c(=O)n2C)cc1 was read as HTT cytoprotect -4%[10 µM].
COc1ccc(/C=C2\CC/C(=C\c3ccc(OC)c(OC)c3)C2=O)cc1OC was read as Tau fluor cs -11%, HttQ103 aggreg 25%, Tau ThT inhib inconclusive, HTT cytoprotect -26%[10 µM] and Tau FP inhib 11%.
Screening COc1ccccc1NC(=O)c1oc2ccccc2c1NC(=O)Cc1ccccc1 returned Tau fluor cs -19%, Tau ThT inhib 12% and Tau FP inhib -13%.
N#CCCCSc1nnnn1-c1cc(C(F)(F)F)cc(C(F)(F)F)c1 was read as Tau fluor cs -10%, Tau ThT inhib 5%, HTT cytoprotect 25% and Tau FP inhib -2%.
For C[C@H]1/C=C\CC(=O)OC[C@H](C)C(=O)N2CCC[C@@H]2C(=O)OC1 the results were Tau fluor cs -3%[11.6 µM], Tau ThT inhib -1%[11.5 µM], HTT cytoprotect inconclusive and Tau FP inhib -1%[11.6 µM].
`CCCCn1c(NC(=O)c2ccccc2)c(C#N)c2nc3ccccc3nc21` gave Tau fluor cs -13%, HttQ103 aggreg 4%, Tau ThT inhib -2%, HTT cytoprotect -29%[10 µM] and Tau FP inhib -6%.
